{"source": "PubChem BioAssay (NCATS)", "key": {"[1]": {"biological_target": "Calcium and integrin-binding protein 1 (Homo sapiens) (UniProt Q99828)", "sequence (Q99828 whole entry, looked up)": "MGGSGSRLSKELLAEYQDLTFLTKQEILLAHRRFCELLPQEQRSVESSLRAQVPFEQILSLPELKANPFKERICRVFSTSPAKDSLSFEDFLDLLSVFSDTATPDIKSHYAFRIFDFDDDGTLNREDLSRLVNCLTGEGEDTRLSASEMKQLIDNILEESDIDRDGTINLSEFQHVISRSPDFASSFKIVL", "assay": "Primary qHTS for Identification of Calcium Integrin Binding Protein 1 (CIB1) Competitor (AID 1508620); further: top concentration of the series differs between compounds", "details": "CIB1-GST / FITC-alphaIIb peptide fluorescence polarization; series mostly up to 57.7 µM", "how_it_was_run": "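Fluorescence polarization competition: GST-tagged CIB1 (1 uM final) preincubated with compound 15 min at room temperature, then FITC-labelled alphaIIb peptide (100 nM final) added. After 15 min at room temperature, polarization read at Ex 480/Em 540.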"}, "[2]": {"assay": "Primary qHTS for small molecule stabilizers of the endoplasmic reticulum resident proteome: Secreted ER Calcium Modulated Protein (SERCaMP) assay (AID 1508630)", "details": "SH-SY5Y GLuc-SERCaMP (Gaussia luciferase released on ER calcium loss) secretion, thapsigargin, luminescence; series mostly up to 38.4 µM", "how_it_was_run": "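The SH-SY5Y reporter protocol was run at 3 concentrations up to 38.3 uM (primary) or 11 concentrations (follow-up): 16 h compound, 100 nM thapsigargin for 4 h, then extracellular luciferase luminescence.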"}, "[3]": {"assay": "Counterscreen qHTS for small molecule stabilizers of the endoplasmic reticulum resident proteome: GLuc-NoTag assay (AID 1508627)", "details": "Gaussia luciferase NoTag secretion counterscreen, luminescence, thapsigargin 100 nM for final 4 h; series mostly up to 76.4 µM", "how_it_was_run": "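Counterscreen line: SH-SY5Y-GLuc-NoTag. Seed, 5 h; compound, 19 h; thapsigargin 100 nM, 4 h; 37C/5% CO2. Readout: secreted GLuc luminescence, coelenterazine 0.07x final, no lysis.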"}, "[4]": {"assay": "Cell Viability qHTS for small molecule stabilizers of the endoplasmic reticulum resident proteome (AID 1508629);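 further: compound exposure about 46 h in total before the viability read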; further: potency means the concentration at half of the fitted maximal effect;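 on max response: human SH-SY5Y neuroblastoma cells carrying the GLuc-SERCaMP reporter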", "details": "cell viability counter-screen, 100 nM thapsigargin for final 4 h"}, "[5]": {"biological_target": "Cytochrome P450 2D6 (Homo sapiens) (UniProt P10635)", "sequence (P10635 whole entry, looked up)": "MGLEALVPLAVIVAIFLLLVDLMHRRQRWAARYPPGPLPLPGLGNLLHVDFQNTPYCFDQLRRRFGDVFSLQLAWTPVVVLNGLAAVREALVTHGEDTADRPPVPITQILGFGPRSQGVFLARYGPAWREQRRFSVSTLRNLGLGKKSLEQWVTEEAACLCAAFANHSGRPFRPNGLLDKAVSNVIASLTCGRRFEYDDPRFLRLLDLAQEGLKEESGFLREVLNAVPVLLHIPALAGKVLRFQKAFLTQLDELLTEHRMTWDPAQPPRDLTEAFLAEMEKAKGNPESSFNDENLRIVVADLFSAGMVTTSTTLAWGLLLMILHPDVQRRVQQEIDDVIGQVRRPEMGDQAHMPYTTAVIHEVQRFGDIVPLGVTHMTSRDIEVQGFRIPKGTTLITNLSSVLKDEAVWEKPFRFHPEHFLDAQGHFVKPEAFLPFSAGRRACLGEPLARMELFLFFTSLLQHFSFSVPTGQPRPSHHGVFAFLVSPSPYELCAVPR", "assay": "Cytochrome P450 family 2 subfamily D member 6 (CYP2D6) small molecule antagonists: luciferase biochemical (cell-free) qHTS assay (AID 1645840; active means well fitted curve in the direction sought with a large enough effect in the repeat runs; an effect the other way counts as inactive or inconclusive; further: nearly all actives have a fitted effect of over 55% in size; further: potency means the concentration at half of the fitted maximal effect)", "details": "P450-Glo CYP2D6 enzyme, luciferin luminescence, 1 h; series mostly up to 57.4 µM", "how_it_was_run": "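P450-Glo CYP2D6 system: proluciferin substrate converted by enzyme to luciferin, read by luminescence proportional to activity. Enzyme-substrate mix with compound 10 min at room temperature, then NADPH regeneration 1 h before detection reagent.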"}, "[6]": {"biological_target": "Cytochrome P450 2C9 (Homo sapiens) (UniProt P11712)", "sequence (P11712 whole entry, looked up)": "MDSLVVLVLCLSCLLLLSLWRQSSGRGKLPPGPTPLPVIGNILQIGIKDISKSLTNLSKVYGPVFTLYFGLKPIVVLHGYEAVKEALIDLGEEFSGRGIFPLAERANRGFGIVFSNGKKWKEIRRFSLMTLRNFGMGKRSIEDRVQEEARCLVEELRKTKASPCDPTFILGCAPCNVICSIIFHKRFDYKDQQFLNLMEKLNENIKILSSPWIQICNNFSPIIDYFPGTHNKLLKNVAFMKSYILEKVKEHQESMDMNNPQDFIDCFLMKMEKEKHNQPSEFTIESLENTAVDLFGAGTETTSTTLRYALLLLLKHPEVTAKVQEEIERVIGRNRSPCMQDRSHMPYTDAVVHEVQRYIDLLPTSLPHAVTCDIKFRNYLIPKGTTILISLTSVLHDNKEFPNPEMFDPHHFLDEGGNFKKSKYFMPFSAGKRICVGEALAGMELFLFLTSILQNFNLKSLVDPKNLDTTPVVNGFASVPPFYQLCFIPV", "assay": "Cytochrome P450 family 2 subfamily C member 9 (CYP2C9) small molecule antagonists: luciferase biochemical (cell-free) qHTS assay (AID 1645842; active means well fitted curve in the direction sought with a large enough effect in the repeat runs; an effect the other way counts as inactive or inconclusive; further: potency means the concentration at half of the fitted maximal effect; nearly all actives have a fitted effect of over 55% in size)", "details": "P450-Glo CYP2C9 enzyme assay, luciferin luminescence; series mostly up to 57.4 µM", "how_it_was_run": "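P450-Glo CYP2C9 system: proluciferin substrate with enzyme in mix containing 0.4% BSA, 10 min at room temperature, then NADPH regeneration solution added and incubated 1 h at 37C. Detection reagent stopped reaction; luminescence read after 20 min as RLU.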"}, "[7]": {"biological_target": "Cytochrome P450 3A4 (Homo sapiens) (UniProt P08684)", "sequence (P08684 whole entry, looked up)": "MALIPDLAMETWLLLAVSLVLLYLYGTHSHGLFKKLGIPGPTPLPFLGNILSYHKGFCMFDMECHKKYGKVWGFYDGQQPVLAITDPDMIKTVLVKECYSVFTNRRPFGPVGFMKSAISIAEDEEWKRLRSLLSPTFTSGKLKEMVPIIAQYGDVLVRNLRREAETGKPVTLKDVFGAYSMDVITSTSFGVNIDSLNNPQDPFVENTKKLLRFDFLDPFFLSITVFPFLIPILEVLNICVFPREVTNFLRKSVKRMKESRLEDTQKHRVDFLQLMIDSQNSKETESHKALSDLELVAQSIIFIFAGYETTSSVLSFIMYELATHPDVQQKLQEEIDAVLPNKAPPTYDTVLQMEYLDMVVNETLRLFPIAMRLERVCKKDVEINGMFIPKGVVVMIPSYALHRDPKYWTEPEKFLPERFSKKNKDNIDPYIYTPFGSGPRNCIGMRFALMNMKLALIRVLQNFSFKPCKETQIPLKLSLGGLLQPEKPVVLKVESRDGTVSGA", "assay": "Cytochrome P450 family 3 subfamily A member 4 (CYP3A4) small molecule antagonists: luciferase qHTS assay (AID 1645841; active means well fitted curve in the direction sought with a large enough effect in the repeat runs; an effect the other way counts as inactive or inconclusive; further: potency means the concentration at half of the fitted maximal effect; nearly all actives have a fitted effect of over 45% in size)", "details": "P450-Glo CYP3A4 enzyme assay, luciferin luminescence; series mostly up to 57.4 µM", "how_it_was_run": "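P450-Glo CYP3A4 enzyme with proluciferin substrate preincubated 10 min with compound at room temperature, then NADPH regeneration 1 h. Luciferin detection reagent added for 20 min; luminescence recorded. Ketoconazole positive control.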"}}, "note": "Results filed as inconclusive are left out. A call without a number means that no potency is given here. A number with no mark means an inactive call. Activity calls are given as the source filed them. Unless noted, the call rests on the fitted dose curve; in most records, active means well fitted curve in the direction sought with a large enough effect; inconclusive means small, poorly fitted or top-dose-only effect, or another doubt; inactive means no such curve, though single readings can be large; an effect the other way counts as inactive or inconclusive."}
{"molecule": "O=c1cccc2n1CC1CNC[C@H]2C1", "values": [{"measurement": "outcome", "setting": "[1]", "value": "inactive"}, {"measurement": "Potency", "setting": "[2]", "value": "inactive"}]}
{"molecule": "O=[N+]([O-])c1c2ccccc2cc2ccccc12", "values": [{"measurement": "outcome", "setting": "[1]", "value": "inactive"}, {"measurement": "Potency", "setting": "[3]", "value": "inactive"}, {"measurement": "max response", "setting": "[4]", "value": -4.03, "unit": "%"}, {"measurement": "Potency", "setting": "[5]", "value": "inactive"}, {"measurement": "Potency", "setting": "[6]", "value": "10.8 µM (active)"}]}
{"molecule": "C[C@]12CC[C@H](O)CC1=CC[C@H]1[C@H]3CCC(=O)[C@@]3(C)CC[C@@H]12", "values": [{"measurement": "outcome", "setting": "[1]", "value": "inactive"}, {"measurement": "Potency", "setting": "[2]", "value": "inactive"}]}
{"molecule": "CC(=Cc1csc(C)n1)[C@@H]1C[C@H]2O[C@]2(C)CCC[C@H](C)[C@@H](O)[C@@H](C)C(=O)C(C)(C)[C@@H](O)CC(=O)O1", "values": [{"measurement": "outcome", "setting": "[1]", "value": "inactive"}, {"measurement": "Potency", "setting": "[2]", "value": "inactive"}]}
{"molecule": "C[C@@]12OC(=O)[C@]1([C@@H](O)[C@@H]1C=CCCC1)NC(=O)[C@H]2CCCl", "values": [{"measurement": "outcome", "setting": "[1]", "value": "inactive"}, {"measurement": "Potency", "setting": "[2]", "value": "inactive"}]}
{"molecule": "CC(=CCCC1=CCC(C2=CC(=O)OC2O)OC1O)CCC1=C(C)CCCC1(C)C", "note": "(stereo unspecified)", "values": [{"measurement": "outcome", "setting": "[1]", "value": "inactive"}, {"measurement": "Potency", "setting": "[2]", "value": "inactive"}]}
{"molecule": "COc1cccc2c1[C@]13CCN(CC4CC4)[C@H](C2)[C@]1(OC)CCC(=O)C3", "values": [{"measurement": "outcome", "setting": "[1]", "value": "inactive"}, {"measurement": "Potency", "setting": "[2]", "value": "inactive"}]}
{"molecule": "Nc1ccc(N=Nc2ccccc2)cc1", "values": [{"measurement": "outcome", "setting": "[1]", "value": "inactive"}, {"measurement": "Potency", "setting": "[3]", "value": "inactive"}, {"measurement": "max response", "setting": "[4]", "value": 1.98, "unit": "%"}, {"measurement": "Potency", "setting": "[5]", "value": "41.1 µM (active)"}, {"measurement": "Potency", "setting": "[6]", "value": "9.2 µM (active)"}]}
{"molecule": "Cc1ccccc1-n1c(Cn2cnc3c(N)ncnc32)nc2cccc(C)c2c1=O", "values": [{"measurement": "outcome", "setting": "[1]", "value": "inactive"}, {"measurement": "Potency", "setting": "[2]", "value": "inactive"}]}
{"molecule": "Clc1ccccc1C(c1ccccc1)(c1ccccc1)n1cccn1", "values": [{"measurement": "outcome", "setting": "[1]", "value": "inactive"}, {"measurement": "Potency", "setting": "[2]", "value": "inactive"}]}
{"molecule": "C=C1C[C@H]2[C@H]3CCC(=O)[C@@]3(C)CC[C@@H]2[C@@]2(C)C=CC(=O)C=C12", "values": [{"measurement": "outcome", "setting": "[1]", "value": "inactive"}, {"measurement": "Potency", "setting": "[2]", "value": "inactive"}]}
{"molecule": "CC=C(C)C(=O)O[C@H]1C(C)=C2[C@@H]3OC(=O)[C@@](C)(O)[C@@]3(O)[C@@H](OC(=O)CCC)C[C@](C)(OC(C)=O)[C@@H]2[C@@H]1OC(=O)CCCCCCC", "values": [{"measurement": "outcome", "setting": "[1]", "value": "inactive"}, {"measurement": "Potency", "setting": "[3]", "value": "inactive"}, {"measurement": "Potency", "setting": "[4]", "value": "282 nM (active)"}, {"measurement": "Potency", "setting": "[2]", "value": "inactive"}]}
{"molecule": "CCNC(=O)C[C@@H]1N=C(c2ccc(Cl)cc2)c2cc(OC)ccc2-n2c(C)nnc21", "values": [{"measurement": "outcome", "setting": "[1]", "value": "inactive"}, {"measurement": "Potency", "setting": "[2]", "value": "inactive"}]}
{"molecule": "C[C@]12CC[C@H]3[C@@H](CCC4=CC(=O)CC[C@@]43C)[C@H]1CC[C@H]2O", "values": [{"measurement": "outcome", "setting": "[1]", "value": "inactive"}, {"measurement": "Potency", "setting": "[2]", "value": "inactive"}]}
{"molecule": "CCCN1CCO[C@@H]2c3cc(O)ccc3OC[C@@H]21", "values": [{"measurement": "outcome", "setting": "[1]", "value": "inactive"}, {"measurement": "Potency", "setting": "[2]", "value": "inactive"}]}
{"molecule": "COc1ccc(CC2NCCc3cc(OC)c(OC)cc32)cc1OC", "note": "(stereo unspecified)", "values": [{"measurement": "outcome", "setting": "[1]", "value": "inactive"}, {"measurement": "Potency", "setting": "[2]", "value": "inactive"}]}
{"molecule": "CCC(=O)OC1CCC2C3CCC4=CC(=O)CC[C@@]4(C)C3CC[C@]12C", "note": "(stereo partly specified)", "values": [{"measurement": "outcome", "setting": "[1]", "value": "inactive"}, {"measurement": "Potency", "setting": "[2]", "value": "inactive"}]}
{"molecule": "O=S(=O)(CC1CS1)c1ccc(Oc2ccccc2)cc1", "note": "(stereo unspecified)", "values": [{"measurement": "outcome", "setting": "[1]", "value": "inactive"}, {"measurement": "Potency", "setting": "[2]", "value": "inactive"}]}
{"molecule": "C1=C2CCCN[C@H]2[C@@H]2C[C@H]1[C@@H]1CCCCN1C2", "values": [{"measurement": "outcome", "setting": "[1]", "value": "inactive"}, {"measurement": "Potency", "setting": "[2]", "value": "inactive"}]}
{"molecule": "C[C@@H]1O[C@@H](O[C@@H]2C=C3CC[C@@H]4[C@@H](CC[C@]5(C)[C@H](c6ccc(=O)oc6)CC[C@@]45O)[C@@]3(C)CC2)[C@H](O)[C@H](O)[C@H]1O", "values": [{"measurement": "outcome", "setting": "[1]", "value": "inactive"}, {"measurement": "Potency", "setting": "[2]", "value": "inactive"}]}
{"molecule": "C#C[C@]1(O)C=C[C@@H]2[C@@H]3CCC4=CC(=O)CC[C@@H]4[C@H]3CC[C@@]21CC", "values": [{"measurement": "outcome", "setting": "[1]", "value": "inactive"}, {"measurement": "Potency", "setting": "[2]", "value": "inactive"}]}
{"molecule": "O=[N+]([O-])c1ncc[nH]1", "values": [{"measurement": "outcome", "setting": "[1]", "value": "inactive"}, {"measurement": "Potency", "setting": "[2]", "value": "inactive"}]}
{"molecule": "N=c1c2c(-c3ccccc3)c(-c3ccccc3)n(Cc3ccccc3)c2ncn1C1CCC(O)CC1", "note": "(stereo unspecified)", "values": [{"measurement": "outcome", "setting": "[1]", "value": "inactive"}, {"measurement": "Potency", "setting": "[2]", "value": "inactive"}]}
{"molecule": "C[C@]12Cc3cn[nH]c3C[C@@H]1CC[C@@H]1[C@H]2CC[C@@]2(C)[C@H]1CC[C@]2(C)O", "values": [{"measurement": "outcome", "setting": "[1]", "value": "inactive"}, {"measurement": "Potency", "setting": "[2]", "value": "inactive"}]}
{"molecule": "CCCC[N+]1(C)[C@H]2CC(OC(=O)[C@H](CO)c3ccccc3)C[C@H]1[C@H]1O[C@H]12", "note": "(stereo partly specified)", "values": [{"measurement": "outcome", "setting": "[1]", "value": "inactive"}, {"measurement": "Potency", "setting": "[2]", "value": "inactive"}]}
{"molecule": "N#C[C@H](O[C@@H]1O[C@H](CO[C@@H]2O[C@H](CO)[C@H](O)[C@H](O)[C@H]2O)[C@H](O)[C@H](O)[C@H]1O)c1ccccc1", "values": [{"measurement": "outcome", "setting": "[1]", "value": "inactive"}, {"measurement": "Potency", "setting": "[2]", "value": "inactive"}]}
{"molecule": "C[C@H]([C@H](O)CCC(C)(C)O)[C@H]1CC[C@@]2(O)C3=CC(=O)[C@@H]4C[C@@H](O)[C@@H](O)C[C@]4(C)[C@@H]3CC[C@]12C", "values": [{"measurement": "outcome", "setting": "[1]", "value": "inactive"}, {"measurement": "Potency", "setting": "[2]", "value": "inactive"}]}
{"molecule": "CC(=O)OCC1=C(C(=O)O)N2C(=O)[C@@H](N)[C@@H]2SC1", "values": [{"measurement": "outcome", "setting": "[1]", "value": "inactive"}, {"measurement": "Potency", "setting": "[2]", "value": "inactive"}]}
{"molecule": "CC(C)[C@]12O[C@H]1[C@@H]1O[C@]13[C@]1(O[C@H]1C[C@H]1C4=C(CC[C@@]13C)C(=O)OC4)[C@@H]2O", "values": [{"measurement": "outcome", "setting": "[1]", "value": "inactive"}, {"measurement": "Potency", "setting": "[2]", "value": "inactive"}]}
{"molecule": "C[C@]12CCC(=O)C(O)=C1CC[C@@H]1[C@H]3CCC(=O)[C@@]3(C)CC[C@@H]12", "values": [{"measurement": "outcome", "setting": "[1]", "value": "inactive"}, {"measurement": "Potency", "setting": "[2]", "value": "inactive"}]}
{"molecule": "Cc1c(C(=O)c2cccc3ccccc23)c2cccc3c2n1[C@H](CN1CCOCC1)CO3", "values": [{"measurement": "outcome", "setting": "[1]", "value": "inactive"}, {"measurement": "activity change, negative = inhibition", "setting": "[2]", "value": "-12% [at 3.88 µM]"}]}
{"molecule": "Nc1ccc(Cl)cc1N", "values": [{"measurement": "outcome", "setting": "[1]", "value": "inactive"}, {"measurement": "Potency", "setting": "[3]", "value": "inactive"}, {"measurement": "max response", "setting": "[4]", "value": 1.89, "unit": "%"}, {"measurement": "Potency", "setting": "[5]", "value": "25.9 µM (active)"}, {"measurement": "Potency", "setting": "[7]", "value": "7.96 µM (active)"}, {"measurement": "Potency", "setting": "[6]", "value": "23.3 µM (active)"}]}
